In the library only some 21% were active in any assay of this set; here they are far more common.
Pf growth 96h: Primary qHTS for delayed death inhibitors of the malarial parasite plastid, 96 hour incubation; AID 504834, 2011; P. falciparum luciferase reporter growth, 96 h; actives 6.9% (n = 320,000); Potency, µM (series often up to 28.7 µM), for the others: top-dose activity change, negative = inhibition, usual class: inhibitors; active = well fitted inhibition curve with a large enough effect; inconclusive = small, poorly fitted or top-dose-only effect, or another doubt; inactive = no such curve, though single readings can be large or run the other way; also: potency is read from the fitted curve at half-maximal effect; % is scaled to controls: 0 for no effect and ±100 for the full control effect
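Luminescence readout: decreased luciferase signal marks inhibited growth of reporter-expressing P. falciparum in infected red cells (2% hematocrit, 0.05% parasitemia final), exposed to compound two generations (96 h, 37 C, 5% CO2).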
NS1 function inh: qHTS Assay for Inhibitors of Influenza NS1 Protein Function; Potency, µM (highest dose often 46.1 µM), without a hit: at the top dose activity, positive = more growth; AID 2326, 2010; actives 0.4% (n = 270,000); also: potency is read from the fitted curve at half-maximal effect; actives are rising curves; nearly all actives have a fitted effect of over 50% in size
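S. cerevisiae expressing influenza A NS1, grown in glucose, washed, then diluted 1:100 into pH 6.0 -URA galactose medium with 23 nl compound. Growth recovery read as OD600; NS1-free strain serves as control.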
SARS PLpro yeast: qHTS of Yeast-based Assay for SARS-CoV PLP | actives 0.19% (n = 330,000) | Potency, µM (series often up to 32.9 µM), inactives show at the highest dose activity, positive = growth rescue, most hits filed as activators | S. cerevisiae expressing SARS-CoV PLpro, growth rescue | AID 485353, 2010; also: potency is read from the fitted curve at half-maximal effect; 0% is about no effect; nearly all actives have a fitted effect of over 55% in size
Shiga inhibitor: A qHTS for Small Molecule Inhibitors of Shiga Toxin; inhibition, % at 38.7 µM; Vero cells, Shiga toxin protein synthesis inhibition reporter; actives 9.2% (n = 290,000); AID 2315, 2010; in the data active = inhibition mostly above about 28%, no sharp cut-off; inactive = mostly below about 43%; also: 0% is about no effect
CHX counter: Cycloheximide Counterscreen for Small Molecule Inhibitors of Shiga Toxin. actives 12% (n = 300,000). AID 2314, 2010. max response, %. cell reporter, cycloheximide protein synthesis inhibition counterscreen; in the data active = max response mostly above about 13%, no sharp cut-off; inactive = mostly below about 14%; also: read at 38.3 µM for the half of the compounds with a filed dose; 0% is about no effect
Pf growth 48h: Primary qHTS for delayed death inhibitors of the malarial parasite plastid, 48 hour incubation. P. falciparum luciferase growth in erythrocytes, 48 h. Potency, µM (top dose mostly 28.7 µM), inactives show at the top dose activity change, negative = inhibition, most hits filed as inhibitors. actives 5.9% (n = 310,000); active = well fitted inhibition curve with a large enough effect; inconclusive = small, poorly fitted or top-dose-only effect, or another doubt; inactive = no such curve, though single readings can be large or run the other way; also: potency is read from the fitted curve at half-maximal effect; % is scaled to controls: 0 for no effect and ±100 for the full control effect
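Luciferase-expressing parasites in RBCs, 2% Hct / 0.1% parasitemia final; RPMI 1640 + 0.5% Albumax; 37 C, 5% CO2, one generation; luminescence read-out, lower signal = inhibition.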
Starred values were filed as active, the others as inactive. Unless noted, calls follow the shape of the full dose curve.

CC(C)C[C@H](NC(=O)[C@@H]1CCCN1C(=O)[C@H](CO)NC(=O)[C@H](Cc1ccccc1)NC(=O)CNC(=O)[C@@H]1CCCN1C(=O)[C@@H]1CCCN1C(=O)[C@@H](N)CCCN=C(N)N)C(=O)O was read as Shiga inhibitor -2.6 and CHX counter -6.0.
For Cc1ccc2c(Cl)cc(Cl)c(OCC(=O)Nc3cccc(S(=O)(=O)N(C)C)c3)c2n1 the results were Pf growth 96h 17.7%, NS1 function inh -0.8%, SARS PLpro yeast -6.7%, Shiga inhibitor -8.2, CHX counter 0.6 and Pf growth 48h 8.3%.
`CN1CCN(CC(O)COC(c2ccc(Cl)cc2)c2ccc(Cl)cc2)CC1` (stereo not drawn) gave Pf growth 96h 9.28µM*, NS1 function inh 2.2%, SARS PLpro yeast 1.0%, Shiga inhibitor -4.7 and CHX counter -6.5.
Cc1onc(-c2ccccc2)c1C(=O)NC(=S)NNC(=O)c1ccc(O)cc1 was read as Pf growth 96h inconclusive, NS1 function inh inconclusive, SARS PLpro yeast 0.9%, Shiga inhibitor 37.8, CHX counter 7.1 and Pf growth 48h inconclusive.
For CCN(CC)c1ccc(S(=O)(=O)N2CCCCC2)cc1NC(=O)C1CSC2(C)CCC(=O)N12 (stereo not drawn) the results were Pf growth 96h inconclusive, SARS PLpro yeast 1.9% and Pf growth 48h 11.7µM*.
Screening O=C(N/N=C/c1cccc([N+](=O)[O-])c1)c1nc2ccccc2c(=O)[nH]1 returned Pf growth 96h 60.4%, NS1 function inh 1.1%, SARS PLpro yeast -0.2%, Shiga inhibitor 32.7, CHX counter 18.5* and Pf growth 48h 99.5%.
For CCN(CC)C(=O)CSc1nnc(-c2c[nH]c3ccccc23)o1 the results were Pf growth 96h 0.465µM*, NS1 function inh 18.5%, SARS PLpro yeast 0.1%, CHX counter 40.1* and Pf growth 48h inconclusive.
`COc1ccc(CCC(C)NC2CCCCCCC2)cc1` (stereo not drawn) gave Pf growth 96h 0.6%, NS1 function inh 8.9%, SARS PLpro yeast 0.1%, Shiga inhibitor -19.8, CHX counter -2.7 and Pf growth 48h 29.9%.
CSc1ccccc1NC(=O)c1cc(CC(C)C)on1 was read as Pf growth 96h 23.1%, NS1 function inh -12.1%, SARS PLpro yeast -8.2%, Shiga inhibitor 69.5*, CHX counter 62.3* and Pf growth 48h 116.0%.
Screening Cc1cc(C(F)(F)F)n(-c2nc(C(=O)Nc3ccccc3Oc3ccccc3)cs2)n1 returned Pf growth 96h 14.2%, NS1 function inh -1.6%, SARS PLpro yeast -1.9%, Shiga inhibitor -13.9, CHX counter 2.1 and Pf growth 48h -1.7%.
For Cc1cccc([N+](=O)[O-])c1NC(=O)CN(Cc1ccccc1)Cc1ccccc1 the results were Pf growth 96h 8.28µM*, NS1 function inh -6.3%, SARS PLpro yeast 0.0%, Shiga inhibitor 2.4, CHX counter -1.6 and Pf growth 48h inconclusive.
CCc1c(C)nc(SCC(=O)c2cccs2)c(C#N)c1C was read as Pf growth 96h 120.8%, NS1 function inh -6.5%, SARS PLpro yeast -9.3%, Shiga inhibitor 40.1 and CHX counter 39.3*.
Screening COC(=O)CSc1nc(NC(C)(C)C)nc(N(C)C)n1 returned Pf growth 96h inconclusive, SARS PLpro yeast 2.0%, Shiga inhibitor 106.9, CHX counter 33.0* and Pf growth 48h -1.0%.
`CCOC(=O)NC(=O)CSc1ccc(S(=O)(=O)N(C)C2CCCCC2)cn1` gave Pf growth 96h 13.1µM*, SARS PLpro yeast -3.4% and Pf growth 48h 6.57µM*.
For O=[N+]([O-])c1ccc(O)c(/C=N/Nc2nn[nH]n2)c1 the results were Pf growth 96h 102.2%, SARS PLpro yeast -4.3%, Shiga inhibitor 24.3, CHX counter -2.2 and Pf growth 48h inconclusive.
CC(=O)N1N=C(c2ccco2)CC1c1ccc(C)cc1 (stereo not drawn) was read as Pf growth 96h 25.6%, NS1 function inh 20.0%, SARS PLpro yeast 4.1%, Shiga inhibitor 20.1, CHX counter -3.8 and Pf growth 48h 10.8%.
`CC1CCC2C(C)C3C(CC4[C@@H]5CC=C6C[C@@H](O)CC[C@]6(C)C5CC[C@]34C)N2C1` (stereo partly drawn) gave Shiga inhibitor -5.0 and CHX counter 14.1.
`O=C(Nc1cc(Sc2ccccn2)cc([N+](=O)[O-])c1)c1ccc([N+](=O)[O-])cc1` gave Pf growth 96h 3.29µM*, NS1 function inh 3.7%, SARS PLpro yeast 0.7%, Shiga inhibitor -5.5, CHX counter 1.4 and Pf growth 48h 13.1µM*.

Source: PubChem BioAssay
